# Rows were chosen to be rich in hits. Some 21% of all compounds tested hit in one or more screens of this group.
# Pf growth 48h: inhibits P. falciparum growth in the first generation, 48 h | P. falciparum luciferase growth in erythrocytes, 48 h | Potency, µM (highest dose often 28.7 µM), for inactives: at the highest dose activity change, negative = inhibition, actives largely listed as inhibitors | actives 5.9% (n = 310,000); also: potency is read from the fitted curve at half-maximal effect; % is scaled to controls: 0 for no effect and ±100 for the full control effect
#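 Erythrocytes infected with P. falciparum carrying an integrated firefly luciferase reporter (2% hematocrit, 0.1% parasitemia final) were exposed to compounds in RPMI 1640 with 0.5% Albumax at 37 C, 5% CO2. Growth inhibition was scored as reduced luminescence.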
# CHX counter: affects cycloheximide protein synthesis inhibition readout, counter-screen. cell reporter, cycloheximide protein synthesis inhibition counterscreen. max response, %. actives 12% (n = 300,000); in the data active = max response mostly above about 13%, no sharp cut-off; inactive = mostly below about 14%; also: read at 38.3 µM for the half of the compounds with a filed dose; 0% is about no effect
# Shiga inhibitor: inhibitors of Shiga toxin in Vero cells | Vero cells, Shiga toxin protein synthesis inhibition reporter | inhibition, % at 38.7 µM | actives 9.2% (n = 290,000) | AID 2315; in the data active = inhibition mostly above about 28%, no sharp cut-off; inactive = mostly below about 43%; also: 0% is about no effect
# HCMV antiviral: inhibitors of human cytomegalovirus; HFF cells, HCMV-luciferase reporter, 72 h; hits give low values; activity change, negative = inhibition, % at 57.5 µM; actives 4.5% (n = 410,000); in the data active = activity change below about -60%; inconclusive = no clear call, values can overlap the other calls; inactive = above about -39%; also: % is scaled to controls: 0 for no effect and ±100 for the full control effect
#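 Screen run at 2 compound doses on HFFs infected with reporter HCMV, MOI 1 PFU/cell. Luciferase activity from cell lysates at 72 h post infection gave inhibition relative to buffer-only and Salinomycin wells.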
# Pf growth 96h: P. falciparum growth inhibition at 96 hour, primary screen for plastid delayed-death inhibitors. actives 6.9% (n = 320,000). Potency, µM (titrated, usually from 28.7 µM), inactives show at the highest dose activity change, negative = inhibition, usual class: inhibitors. P. falciparum luciferase reporter growth, 96 h; also: potency is read from the fitted curve at half-maximal effect; % is scaled to controls: 0 for no effect and ±100 for the full control effect
#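 P. falciparum expressing integrated firefly luciferase, in erythrocytes at 2% hematocrit, 0.05% parasitemia, incubated with compounds 96 h at 37 C, 5% CO2. Growth inhibition read as loss of luminescence; two-generation exposure targets delayed-death apicoplast inhibitors.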
# HCV inh: HCV inhibition; Huh7.5.1 HCVcc-Cre infection, luciferase reporter, 44 h; Potency, µM (series often up to 41.8 µM), without a hit: top-dose activity change, negative = inhibition, actives largely listed as inhibitors; actives 3.4% (n = 340,000); AID 651820; also: potency is read from the fitted curve at half-maximal effect; % is scaled to controls: 0 for no effect and ±100 for the full control effect
#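 Infectious HCVcc-Cre (~0.5 moi) was added to cells just after compound, with cells seeded 4 h earlier at 1,000 per well. Luciferase activity after 44 h culture reported infection; substrate was incubated 15 min at room temperature before reading.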
# The depositor's hits bear a star; i = inactive; ? = inconclusive; . = no result shown; + = active, no number. Unless noted, calls follow the shape of the dose curve; as a rule, active = well fitted inhibition curve with a large enough effect; inconclusive = small, poorly fitted or top-dose-only effect, or another doubt; inactive = no such curve, though single readings can be large or run the other way.
SMILES,Pf growth 48h,CHX counter,Shiga inhibitor,HCMV antiviral,Pf growth 96h,HCV inh
COc1cnc(-c2ccccn2)nc1Oc1ccccc1,12µM*,1,-4,-31,?,-4%
O=C(Nc1ccccc1)c1cnc[nH]1,104%,30*,67*,91,27%,28%
CCOCCCNC(=O)/C(C#N)=C/c1ccc(-c2ccc(S(=O)(=O)N3CCOCC3)cc2)o1,-20%,-5,-10,.,13µM*,?
CCOC(=O)c1cc([N+](=O)[O-])c([N+](=O)[O-])cc1NC(C)=O,0%,-8,-24,-100*,-14%,?
COc1ccc(C(=O)N2CCCC(CCC(=O)NCc3ccccc3F)C2)c(OC)n1 (stereo not drawn),1%,23*,8,-2,?,-7%
CCCn1c2c(c(O)c(C(=O)Nc3ccccn3)c1=O)CCCC2,22%,-11,-24,.,?,.
CCc1ccc(NC(=O)Cn2c(=O)n(CCCCC(=O)NCCc3ccccc3)c(=O)c3ccccc32)cc1,.,.,.,5,.,.
Cc1nc(CNC(=O)CC2C(=O)NCCN2Cc2ccoc2)nc2c1CCCC2 (stereo not drawn),3%,-3,-7,-36,-9%,3%
COCCN(C(=O)CCN1C(=O)C2CC=CCC2C1=O)c1c(N)n(CC(C)C)c(=O)[nH]c1=O (stereo not drawn),-5%,.,.,-37,6%,5%
Cc1ccc(-c2cnc3cc(C)nn3c2)cc1,i,20,47,31,i,7%
O=C(NC1CCCCC1)c1cccc(OCc2ccccc2)c1,-21%,11,16,?,?,14µM*
COc1cc(Cn2c3ccc(NC(=O)CC(C)C(F)(F)F)cc3c(=O)n2C)ccc1F (stereo not drawn),.,.,.,-29,.,.
O=c1[nH]c(CN(CCc2ccccc2)S(=O)(=O)c2ccc(Cl)cc2)nc2ccccc12,68%,21*,+,-17,68%,6%
CCNC(=O)COc1ccc(-c2ccccc2)cc1,109%,47*,60*,89,.,-4%
Cc1ccc(F)cc1NC(=O)COC(=O)C1CC2CCCC(C1)C2=O (stereo not drawn),.,.,.,20,.,.
O=C1C2CCCCN2C(=O)N1CCCCN1CCN(c2ccccc2Oc2ccccc2)CC1 (stereo not drawn),?,-2,-10,45,?,-20%
CN1CCN(c2ccc(NC(=O)Cc3ccccc3)cc2)CC1,103%,55*,75*,68,.,?
COC(=O)C(c1ccccc1)(c1cn(C)c2ccccc12)C(Nc1ccc(OC)cc1)c1ccccc1 (stereo not drawn),.,.,.,-5,.,.
C#CCOCCOCCOCCNc1nc(N2CCN(C(=O)[C@H]([C@@H](C)O)n3cc(CCCCN)nn3)CC2)nc(N2CCN(C(=O)[C@H](CCCCN)n3cc(CC(C)O)nn3)CC2)n1 (stereo partly drawn),15%,.,.,-4,-10%,4%
O=C(NCCCCc1ccccc1)c1ccc(Br)o1,-22%,18*,15,-14,-21%,4%
Cc1cc(C)c(C(=O)C(C)OC(=O)Cn2cnc3c2c(=O)n(C)c(=O)n3C)cc1C (stereo not drawn),16%,.,.,-5,37%,12%
O=C(Cn1cnc([N+](=O)[O-])c1)Nc1cc(Oc2ccc(Cl)cc2Cl)cc([N+](=O)[O-])c1,13µM*,1,13,-73*,-18%,6.3µM*
CCN(CC(=O)Nc1cccc(Br)c1)Cc1nc2ccccc2c(=O)[nH]1,-10%,-6,-16,-13,.,-1%
COC(=O)c1sccc1NC(=O)Nc1ccc(C)c(C)c1,184%,41*,72*,22,-8%,-9%
CCOC(=O)N/C(N)=N/c1nc2ccccc2s1,236%,34*,66*,47,-4%,?

# Bioassay records: PubChem BioAssay, National Center for Advancing Translational Sciences (NCATS)
